S-ASM inh: inhibitors of human secretory acid sphingomyelinase; P17405; placental ASM, HMU-PC fluorogenic substrate, 60 min; Potency, µM (highest dose often 57.5 µM), for inactives: top-dose activity change, negative = inhibition, hits mostly inhibitors; hit rate 0.006% among 340,000; also: potency is read from the fitted curve at half-maximal effect
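Human placenta-derived ASM enzyme was preincubated with compound for 10 minutes at room temperature, then given fluorogenic substrate HMU-PC0 (9 uM final) for 60 minutes at 37 °C; a pH 10 stop preceded fluorescence reading at Ex 386/Em 447 nm.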
Vif-A3G inh: Vif-A3G binding inhibition; Q9HC16; HeLa A3G-eYFP + Vif (tagged APOBEC3G with the HIV-1 protein that degrades it), YFP fluorescence, overnight; Potency, µM (doses to about 46.1 µM), for inactives: at the highest dose activity, negative = active, hits mostly inhibitors; hit rate 0.076% among 410,000; AID 602310; also: potency is read from the fitted curve at half-maximal effect; % is scaled to controls: 0 for no effect and ±100 for the full control effect; nearly all actives have a fitted effect of over 60% in size
Target sequence (Q9HC16 whole entry, looked up): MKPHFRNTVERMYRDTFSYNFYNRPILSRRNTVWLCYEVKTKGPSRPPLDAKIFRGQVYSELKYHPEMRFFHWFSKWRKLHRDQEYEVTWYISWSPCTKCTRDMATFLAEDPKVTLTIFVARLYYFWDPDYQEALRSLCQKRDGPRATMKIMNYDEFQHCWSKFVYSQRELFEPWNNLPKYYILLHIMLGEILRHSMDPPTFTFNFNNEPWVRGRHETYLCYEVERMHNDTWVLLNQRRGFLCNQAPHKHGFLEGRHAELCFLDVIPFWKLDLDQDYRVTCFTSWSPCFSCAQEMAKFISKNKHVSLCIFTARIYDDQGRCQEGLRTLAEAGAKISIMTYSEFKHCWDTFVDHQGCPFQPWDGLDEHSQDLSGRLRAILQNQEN
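HeLa cells stably expressing Vif and C-terminally eYFP-tagged A3G, seeded overnight at 37 deg C, then exposed to compound by pintool overnight at 37 deg C. Rise in yellow fluorescence (Ex 488/Em 500-530, Acumen) marks blocked Vif-driven A3G degradation.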
PTAP TSG101 blk: blocks PTAP/TSG101 interaction to inhibit HIV-1 budding | Potency, µM (series often up to 115 µM), inactives show top-dose activity change, negative = inhibition, usual class: inhibitors | AID 493005 | Q99816 | 340,000 tested, under 10 active | Fluorescence polarization, FITC-PTAP peptide / Tsg101 binding; active = well fitted inhibition curve with a large enough effect in the main read-out, with a control signal flat, not every such curve was filed as active; inconclusive = small, poorly fitted or top-dose-only effect, or effect the other way, or a change in a side signal; inactive = no such curve, though single readings can be large or run the other way; also: potency is read from the fitted curve at half-maximal effect; % of control where 0% means no effect
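Steps: Tsg101 binding domain dispensed (10 uM final), compounds pinned in DMSO, FITC-labeled PTAP-motif peptide added (50 nM final); after 20 min binding at room temperature, polarization measured.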
pAkt inh: Akt phosphorylation inhibition. Neuro2A IGF-stimulated pAkt S473 HTRF, 20 min; stronger effect = lower value. activity change, % for hits at 50 µM. hit rate 0.32% among 360,000. AID 651550; in the data active = activity change below about -80%; inconclusive = mostly about -51% to -80%; also: % is scaled to controls: 0 for no effect and ±100 for the full control effect
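Single-point screen (50 µM final compound) in Neuro2A cells stimulated 20 min with 6 nM IGF at 37 deg C. After lysis, Ser473-phosphorylated Akt read by HTRF (ex 330 nm, em 615/665 nm) as the 665/615 ratio.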
Vif-A3F inh: blocks the Vif interaction with APOBEC3F; HeLa A3F-eYFP + Vif (tagged APOBEC3F with the HIV-1 protein that degrades it), YFP fluorescence increase; hit rate 0.2% among 390,000; Potency, µM (titrated, usually from 46.1 µM), without a hit: at the top dose activity, negative = active; AID 602313; also: potency is read from the fitted curve at half-maximal effect; % of control where 0% means no effect; nearly all actives have a fitted effect of over 65% in size
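Fluorescence increase (Ex 488/Em 500-530) after overnight compound treatment at 37 deg C flags inhibition of Vif-driven A3F-eYFP loss in stable HeLa A3F-eYFP/Vif cells seeded overnight beforehand.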
ALOX12 inh: inhibitors of human 12S-lipoxygenase ALOX12; P18054; purified 12hLO, xylenol orange hydroperoxide absorbance; Potency, µM (doses to about 108 µM), inactives show at the top dose activity change, negative = inhibition, hits mostly inhibitors; hit rate 1.1% among 580,000; AID 1671190; also: potency is read from the fitted curve at half-maximal effect; % is scaled to controls: 0 for no effect and ±100 for the full control effect
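Purified human 12hLO at 150 nM in 25 mM Hepes, 0.01% Triton X-100, pH 7.0, preincubated 15 min at room temperature with compound. Reaction started with 40 uM arachidonic acid, 30 min at room temperature. Hydroperoxide measured by Fe-xylenol orange, 573/405 nm absorbance ratio.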
* hit, by the source's call; [ ] = remark or other dose. In the library only some 1.4% were active in any assay of this set; here they are far more common. Unless noted, calls follow the shape of the dose curve; as a rule, active = well fitted curve in the direction sought with a large enough effect; inconclusive = small, poorly fitted or top-dose-only effect, or another doubt; inactive = no such curve, though single readings can be large; an effect the other way counts as inactive or inconclusive.

For Cc1cc2c(c(=O)n1CCN(C)C)C(c1ccc(Cl)cc1Cl)C(C#N)=C(N)O2 (stereo unspecified) the results were ALOX12 inh 56.2µM*.
Screening CNc1oc(/C=C/c2cccc(OC)c2)nc1C#N returned S-ASM inh inactive, Vif-A3G inh 1.4%, PTAP TSG101 blk -1.6%, pAkt inh inactive, Vif-A3F inh 6.0% and ALOX12 inh inconclusive.
CC(C)(C)c1ccc(/C=N/NC(=S)NC2CCCCC2)cc1 was read as Vif-A3G inh -6.0%, PTAP TSG101 blk -0.5%, pAkt inh inactive, Vif-A3F inh inconclusive and ALOX12 inh 28.2µM*.
CCCCC1=CC2=CC(=O)C(C)(OC(=O)C3CCCC3)C(=O)C2=CO1 (stereo unspecified) was read as S-ASM inh -10.3%, Vif-A3G inh -10.4%, PTAP TSG101 blk -1.8%, pAkt inh inactive, Vif-A3F inh -6.0% and ALOX12 inh 15.8µM*.
Screening Nc1nc2c(s1)C(c1cccc(Cl)c1Cl)CC(=O)N2 (stereo unspecified) returned ALOX12 inh 20µM*.
Screening Cc1ccc(NC(=O)CCC(=O)O)cc1F returned S-ASM inh 2.6%, Vif-A3G inh -1.2%, PTAP TSG101 blk -1.4%, pAkt inh inactive, Vif-A3F inh -4.8% and ALOX12 inh -4.1%.
For Cc1ccccc1C(=O)N1CCC2(CC1)NC(=O)N(c1cccc(F)c1)N2 the results were ALOX12 inh 1.78µM*.
For CCOc1ccc(C(c2c(C)[nH]n(-c3ccccc3)c2=O)c2c(C)[nH]n(-c3ccccc3)c2=O)cc1OC the results were Vif-A3G inh -18.7%, Vif-A3F inh -13.3% and ALOX12 inh 50.1µM*.
`Cc1cccc2sc(NC(=O)C3CCN(S(=O)(=O)c4cc([N+](=O)[O-])ccc4Cl)CC3)nc12` gave S-ASM inh -9.9%, Vif-A3G inh -0.2%, PTAP TSG101 blk -1.8%, pAkt inh inactive, Vif-A3F inh -17.8% and ALOX12 inh 39.8µM*.
Screening C=CCn1c(C)c(/C=C/c2cc[n+](C)cc2)c2ccccc21 returned S-ASM inh -21.4%, Vif-A3G inh inconclusive, PTAP TSG101 blk inconclusive, pAkt inh inactive, Vif-A3F inh inconclusive and ALOX12 inh -33.7%.
O=C1C2CC=C(Cl)CC2C(=O)N1CC1OCCc2ccccc21 (stereo unspecified) was read as S-ASM inh 2.9%, Vif-A3G inh 0.4%, PTAP TSG101 blk -4.3%, pAkt inh inactive and ALOX12 inh 20µM*.
Screening CCn1c(SCc2nc3ccccc3nc2C)nnc1-c1cccs1 returned S-ASM inh -1.8%, Vif-A3G inh 5.3%, PTAP TSG101 blk -2.8%, pAkt inh inactive, Vif-A3F inh -3.0% and ALOX12 inh -11.7%.
`CSc1nsc(SCC(=O)Nc2ccc(O)c(C(=O)O)c2)n1` gave S-ASM inh 2.8%, Vif-A3G inh 2.1%, PTAP TSG101 blk -4.8%, pAkt inh inactive, Vif-A3F inh -7.0% and ALOX12 inh 39.8µM*.
For O=c1ccc(-c2cc(-c3cccc(N4CCOCC4)c3)cn3cncc23)c[nH]1 the results were ALOX12 inh 20.6%[176 µM].
Screening CN1CC(=O)N(C2CCNCC2)Cc2c(NC3CCCCC3O)ncnc21 (stereo unspecified) returned ALOX12 inh 11.2µM*.
Screening O=C(Cc1ccc(Cl)cc1)N1CCC2(CC1)NC(=O)N(c1cccc(F)c1)N2 returned ALOX12 inh 3.16µM*.
`N#Cc1c(-c2cccnc2)c2c([nH]c1=S)CCCC2` gave S-ASM inh 1.4%, Vif-A3G inh 2.2%, PTAP TSG101 blk 1.8%, pAkt inh inactive, Vif-A3F inh -3.3% and ALOX12 inh inconclusive.
